# Test results as given in PubChem BioAssay AID588458 (Sanford-Burnham Center for Chemical Genomics, 2011).
# Several values for one entry are separate records, joined by “and”; a condition that tells them apart may be missing. Equal values may be shown once. Hit rate of the full screen: of about 360,000 compounds, about 3,000 (0.83%) were called active. Cut-off read from the data, not from the text of the source: active = inhibition above about 50%; inactive = the rest. For the sample, actives were picked, then their nearest neighbours and some compounds at random. Some structures have more than one record in an assay (separate samples or runs), and their calls can disagree.
# Target: DNA (cytosine-5)-methyltransferase 1 (Homo sapiens) (UniProt P26358)
# Sequence (P26358 504-1616 limits assumed): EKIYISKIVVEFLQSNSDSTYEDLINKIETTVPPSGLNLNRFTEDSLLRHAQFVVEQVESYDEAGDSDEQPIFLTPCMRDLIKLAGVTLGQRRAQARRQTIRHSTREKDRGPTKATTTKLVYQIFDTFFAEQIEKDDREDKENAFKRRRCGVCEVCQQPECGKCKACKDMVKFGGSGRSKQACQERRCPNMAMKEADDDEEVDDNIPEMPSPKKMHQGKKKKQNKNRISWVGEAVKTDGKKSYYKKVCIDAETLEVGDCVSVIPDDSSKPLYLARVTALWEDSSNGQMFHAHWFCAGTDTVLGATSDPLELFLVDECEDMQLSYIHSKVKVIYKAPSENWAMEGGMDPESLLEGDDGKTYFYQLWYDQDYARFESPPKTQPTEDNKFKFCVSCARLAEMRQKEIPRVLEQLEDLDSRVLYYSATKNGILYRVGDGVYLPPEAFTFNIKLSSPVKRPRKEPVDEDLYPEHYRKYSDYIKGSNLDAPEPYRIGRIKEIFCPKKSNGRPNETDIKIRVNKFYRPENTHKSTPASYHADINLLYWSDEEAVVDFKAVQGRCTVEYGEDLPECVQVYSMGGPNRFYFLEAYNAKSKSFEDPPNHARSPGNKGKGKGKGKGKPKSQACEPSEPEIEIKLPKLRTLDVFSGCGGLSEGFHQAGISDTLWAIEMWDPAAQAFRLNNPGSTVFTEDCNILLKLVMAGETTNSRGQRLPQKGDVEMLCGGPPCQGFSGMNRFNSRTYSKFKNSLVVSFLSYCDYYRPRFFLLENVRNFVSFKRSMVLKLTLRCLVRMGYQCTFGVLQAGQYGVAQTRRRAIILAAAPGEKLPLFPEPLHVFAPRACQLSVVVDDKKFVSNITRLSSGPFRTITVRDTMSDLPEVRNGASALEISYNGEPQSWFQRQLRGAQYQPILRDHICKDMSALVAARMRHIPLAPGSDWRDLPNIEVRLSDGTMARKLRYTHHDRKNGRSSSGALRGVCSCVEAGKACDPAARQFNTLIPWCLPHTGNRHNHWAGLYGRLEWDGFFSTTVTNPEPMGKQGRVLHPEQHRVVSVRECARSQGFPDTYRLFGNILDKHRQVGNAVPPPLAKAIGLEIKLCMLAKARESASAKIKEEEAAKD
# Assay: human DNMT1 methyltransferase inhibitors, primary screen, biochemical, molecular beacon, fluorescence, HinP1I cleavage, uHTS (AID 588458)
# Conditions: at 10 µM, stronger effect = higher value
row,Compound,inhibition (reported as % activation of signal)
1,COc1cc(C2C3=C(CCCC3=O)OC3=C2C(=O)CCC3)ccc1OCC(=O)Nc1ccccc1,-1.83% (inactive)
2,CCCNC(=O)c1cnc(-c2ccccc2)nc1-c1ccccc1,0.2% (inactive)
3,COc1ccc(OC)c(NC(=O)c2cc(-c3cc(F)ccc3OCC3CCCO3)n[nH]2)c1 (stereo not drawn),105% (active)
4,COC(=O)CN1C(=O)N/C(=C/c2ccc(OC)c(C)c2OC)C1=O,0.3% (inactive)
5,O=C(COC(=O)c1ccncc1)c1ccccc1,-0.53% (inactive)
6,Cc1ccccc1CSCC(=O)NC(=O)NC(C)(C)C,-1.56% (inactive)
7,Cc1ccc2c(CC(=O)NCc3cccs3)coc2c1,7.02% (inactive)
8,O=S(=O)(c1cccc(-c2nnc(SC(F)F)n2-c2ccccc2)c1)N1CCCCC1,-1.8% (inactive)
9,CCc1c(C)nc2c(-c3ccccc3)c(C)nn2c1Nc1ccc(NC(C)=O)cc1,-6.65% (inactive)
10,Cn1cnc(C(F)(F)F)c1-c1ccc([N+](=O)[O-])cc1,3.01% (inactive)
11,COC(=O)c1ccc(C2NC(=O)NC(C)=C2C(=O)N(C)C)cc1 (stereo not drawn),0.97% (inactive)
12,CN(CCOc1ccccc1)C(=O)c1cc(COc2c(F)cccc2F)on1,1.59% (inactive)
13,CC1(C(=O)NCc2ccc(F)c(F)c2)Cc2c(-c3ccc4c(c3)OCO4)ccnc2O1 (stereo not drawn),-0.89% (inactive)
14,Cc1nn(C)cc1CNC(=O)Nc1ccc(Cl)cc1,-5.06% (inactive)
15,O=C(COc1ccc(Cl)cc1)Nc1ccccc1CO,0.96% (inactive)
16,CC1C(=O)N(Cc2cn(CC3CCCCC3)nn2)CCS(=O)(=O)N1Cc1ccc(-c2cccc(N(C)C)c2)cc1 (stereo not drawn),-9.42% (inactive)
17,N#CC(C#N)=CN=c1ccn(Cc2ccc(Cl)cc2Cl)cc1,-4.93% (inactive)
18,O=C(O)c1cc(S(=O)(=O)N2CCCCCC2)c(Cl)cc1Cl,0.43% (inactive)
19,Cc1nc2sc(C(c3ccco3)N3CCC4(CC3)OCCO4)c(O)n2n1 (stereo not drawn),-3.42% (inactive)
20,Cc1cc(C)cc(OCC(=O)Nc2ccc(N3CCOCC3)cc2N2CCOCC2)c1,-5.22% (inactive)
21,Clc1ccc(C2=CSC3=Nc4cccc5cccc(c45)N23)cc1,61.1% (active)
22,Cc1ccc(/C=C/C(=O)OCC(=O)Nc2cccnc2Cl)cc1,0.14% (inactive)
23,Cc1noc(C)c1COC(=O)COc1ccc(-c2ccccc2)cc1,-6.7% (inactive)
24,Nc1nc(NCc2ccccc2)n(-c2ccccc2)n1,-0.22% (inactive)
25,COc1ccc(CN2C[C@H]3CON(C)[C@H]3C[C@H]2c2ccc(-c3cccc(F)c3)cc2)cc1,-13.2% (inactive)
26,CCOC(=O)c1sc(=NC(=O)/C=C/c2cccs2)n(C)c1C,10.1% (inactive)
27,CC1CCN(C(=O)COC(=O)CCC(=O)c2cccs2)CC1,0.68% (inactive)

row,Compound,inhibition (reported as % activation of signal)
1,COc1ccc(CCNC(=O)C(=O)NCC2OCCN2S(=O)(=O)c2ccc(OC)c(C)c2)cc1 (stereo not drawn),-5.69% (inactive)
2,COc1ccc(Cc2cc(-c3ccc(F)cc3)n[nH]c2=O)cc1,-1.27% (inactive)
3,CC1=C(C(=O)N2CCOCC2)CC(CC(=O)NCCCN(C)C)C(=O)N1Cc1ccc(C(C)(C)C)cc1 (stereo not drawn),2.88% (inactive)
4,CCC1(C)Cc2c(sc3[nH]c(=S)n(Cc4ccccc4)c(=O)c23)CO1 (stereo not drawn),-3.04% (inactive)
5,CC(C)(C)n1nc(Cc2cccc3ccccc23)c(C#N)c1N,3.39% (inactive)
6,N#Cc1c(N2CCCCC2)nc(N)c2c(N)nc(SCC(=O)O)cc12,52.1% (active)
7,COCCNC(=O)Nc1ccc2nc(-c3ccco3)c(-c3ccco3)nc2c1,110% (active)
8,O=C(COC(=O)CCC(=O)c1cccs1)NCc1ccco1,72.8% (active)
9,O=C(NCc1ccncc1)C1CCCN(S(=O)(=O)c2ccc(Br)cc2)C1 (stereo not drawn),-0.42% (inactive)
10,CCCCNC(=O)C1CCCNC1=O (stereo not drawn),2.28% (inactive)
11,COc1cccc(CC(=O)N2CCCC(CCC(=O)N3CCN(c4ccccn4)CC3)C2)c1 (stereo not drawn),-0.42% (inactive)
12,Cc1onc(-c2ccccc2)c1C(=O)Nc1ccccc1C#N,86.5% (active) and -2.35% (inactive)
13,CCOC(=O)Cc1csc(NC(=O)COc2ccc3c(C)cc(=O)oc3c2)n1,-0.49% (inactive)
14,O=C(NCC(O)c1nc2ccccc2[nH]1)c1ccc(Br)cc1 (stereo not drawn),-1.63% (inactive)
15,CCc1nnc(NC(=O)c2cc(S(=O)(=O)N3CCN(CC)CC3)ccc2Cl)s1,1.36% (inactive)
16,COc1ccc(C(=O)OCC(=O)NCCCc2ccccc2)cc1OC,0.32% (inactive)
17,CC(C)(C)N(Cc1ccccc1)C(=O)c1ccncc1,82.6% (active)
18,ON=C1/C(=N\O)CC2(C/C1=N/O)OCCO2,12.4% (inactive)
19,O=C(COc1ccc([N+](=O)[O-])cc1)Nc1ccc(N2CCCC2)cc1,92.5% (active)
20,Cc1cccc(-c2cnc(C(O)c3cc(C)cc(C)c3)[nH]2)c1 (stereo not drawn),4.05% (inactive)
21,C/C=C\C=C\C(=O)N1CC2(CC(c3cccc(NC(=O)/C(C)=C\C)c3)=NO2)C[C@H]1C(N)=O (stereo partly drawn),-7.28% (inactive)
22,O=C(CCC(=O)N/N=C/c1ccc(Br)o1)N/N=C/c1ccc(Br)o1,17% (inactive)
23,CCCn1nc(C(=O)OCc2nc(N)nc(Nc3ccccc3C)n2)c2ccccc2c1=O,-3.44% (inactive)
24,CCOc1ccc(NC(=O)c2ccc(NC(=O)COC(=O)c3ccc(NC(=O)CC#N)cc3)cc2)cc1,61.4% (active)
25,O=c1[nH]c(/C=C/c2cccc(Br)c2)nc2ccccc12,53% (active)
26,O=C(COC(=O)c1cccc(Br)c1)Nc1cccc2c1C(=O)c1ccccc1C2=O,51% (active)
